Reference: PubChem BioAssay AID1159580 (chemical genetic matrix, 2015)
Out of some 5,500 compounds screened, about 2,000 (36%) were called active. Roughly 18% stayed inconclusive and do not appear here. No stated cut-off is given here; in the data, active means normalized growth mostly below about 0.91 (no sharp cut-off); inconclusive means no clear call, values can overlap the other calls; inactive means mostly above about 0.92. This is one part of the list.

Assay: chemical genetic growth profiling, strain panel (AID 1159580);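 further: tested at 20 µM; growth read once vehicle control cultures reached saturation at 30 °C; 1 = growth at the plate median or of vehicle wells; lower values mean less growth of the strain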
Settings: S. cerevisiae deletion strains, growth OD

Measured: normalized growth

N=c1ccn2c(n1)OC1C(O)C(CO)OC12 (stereo unspecified)
inactive: locus YAL021C, strain ccr4, active compounds read low 1.01 | locus YAL026C, strain drs2, active compounds read low 1.02 | locus YAL030W, strain snc1, active compounds read low 0.991 | locus YBL061C, strain skt5, active compounds read low 1.01 | locus YBR009C, strain hhf1, active compounds read low 1.01 | locus YBR023C, strain chs3, active compounds read low 0.995 | locus YBR171W, strain sec66, active compounds read low 1.01 | locus YBR231C, strain swc5, active compounds read low 1.01 | locus YBR279W, strain paf1, active compounds read low 1.01 | locus YCL011C, strain gbp2, active compounds read low 1.01 | locus YCL016C, strain dcc1, active compounds read low 1 | locus YCL061C, strain MRC1, active compounds read low 0.986 | locus YCL069W, strain vba3, active compounds read low 1.01 | locus YCR088W, strain abp1, active compounds read low 1.01 | locus YDL005C, strain med2, active compounds read low 0.986 | locus YDL040C, strain nat1, active compounds read low 0.986 | locus YDR001C, strain nth1, active compounds read low 1.01 | locus YDR069C, strain doa4, active compounds read low 1.01 | locus YDR137W, strain rgp1, active compounds read low 1.02 | locus YDR159W, strain sac3, active compounds read low 1 | locus YDR195W, strain ref2 0.976 | locus YDR297W, strain sur2, active compounds read low 0.986 | locus YDR334W, strain swr1, active compounds read low 1 | locus YDR335W, strain msn5, active compounds read low 1 | locus YDR392W, strain spt3, active compounds read low 1.01 | locus YEL003W, strain gim4, active compounds read low 1 | locus YEL037C, strain rad23, active compounds read low 0.995 | locus YEL061C, strain CIN8 (second series), active compounds read low 1.01 | locus YER015W, strain faa2, active compounds read low 1.01 | locus YER016W, strain bim1, active compounds read low 1 | locus YER111C, strain swi4, active compounds read low 0.981 | locus YER155C, strain BEM2 (second series), active compounds read low 1.01 | locus YFR010W, strain ubp6, active compounds read low 0.998 | locus YGL167C, strain pmr1, active compounds read low 1 | locus YGL173C, strain kem1, active compounds read low 0.996 | locus YGL227W, strain vid30, active compounds read low 1.02 | locus YGL240W, strain doc1, active compounds read low 0.978 | locus YGL253W, strain hxk2, active compounds read low 1 | locus YHR013C, strain ard1, active compounds read low 1.01 | locus YHR027C, strain rpn1, active compounds read low 1.01 | locus YHR142W, strain chs7, active compounds read low 1.01 | locus YJL092W, strain hpr5, active compounds read low 1.01 | locus YJL095W, strain BCK1 (second series), active compounds read low 1 | locus YJL115W, strain asf1, active compounds read low 1.01 | locus YJL129C, strain trk1, active compounds read low 1.02 | locus YJL154C, strain vps35, active compounds read low 1 | locus YJL164C, strain tpk1, active compounds read low 1 | locus YJL166W, strain qcr8, active compounds read low 0.982 | locus YKL160W, strain elf1, active compounds read low 1 | locus YKR026C, strain gcn3, active compounds read low 1.02 | locus YKR091W, strain srl3, active compounds read low 1 | locus YLL001W, strain dnm1, active compounds read low 0.998 | locus YLL026W, active compounds read low 1 | locus YLL041C, strain sdh2, active compounds read low 1 | locus YLR027C, strain aat2, active compounds read low 1.01 | locus YLR221C, strain rsa3, active compounds read low 0.993 | locus YLR258W, strain gsy2, active compounds read low 1.01 | locus YLR262C, strain YPT6 (second series), active compounds read low 1.02 | locus YLR320W, strain mms22, active compounds read low 1.01 | locus YLR342W, strain FKS1, active compounds read low 1.01 | locus YLR357W, strain rsc2, active compounds read low 0.946 | locus YLR370C, strain arc18, active compounds read low 1.01 | locus YLR384C, strain iki3, active compounds read low 1 | locus YML120C, strain ndi1, active compounds read low 0.993 | locus YMR058W, strain fet3, active compounds read low 0.998 | locus YMR125W, strain sto1, active compounds read low 0.995 | locus YMR129W, active compounds read low 0.987 | locus YMR205C, strain PFK2, active compounds read low 1.01 | locus YMR231W, strain pep5, active compounds read low 1.01 | locus YNL071W, strain lat1, active compounds read low 1.02 | locus YNL209W, strain ssb2, active compounds read low 1 | locus YNL248C, strain rpa49, active compounds read low 1.01 | locus YNL322C, strain KRE1 (second series), active compounds read low 1.01 | locus YNR049C, strain mso1, active compounds read low 1 | locus YOR001W, strain rrp6, active compounds read low 1.01 | locus YOR070C, strain gyp1, active compounds read low 1.01 | locus YOR080W, strain dia2, active compounds read low 0.996 | locus YOR083W, strain WHI5, active compounds read low 1.01 | locus YOR106W, strain vam3, active compounds read low 1.02 | locus YOR265W, strain rbl2, active compounds read low 0.993 | locus YOR270C, strain vph1, active compounds read low 1.04 | locus YOR290C, strain snf2, active compounds read low 1.01 | locus YPL051W, strain arl3, active compounds read low 1 | locus YPL078C, strain atp4, active compounds read low 0.996 | locus YPL106C, strain sse1, active compounds read low 0.981 | locus YPL240C, strain hsp82, active compounds read low 1.02
